Reference: PubChem BioAssay (NCATS)
Inconclusive results are not listed. Calls of active or inactive are those of the source. Unless noted, the call rests on the fitted dose curve; in most records, active means well fitted curve in the direction sought with a large enough effect; inconclusive means small, poorly fitted or top-dose-only effect, or another doubt; inactive means no such curve, though single readings can be large; an effect the other way counts as inactive or inconclusive.

Key:
[1] = qHTS for Inhibitors of Plasmodium falciparum (DD2) proliferation (AID 504314);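 further: parasite DNA measured by SYBR Green fluorescence after red cell lysis; plate controls were DMSO vehicle for no effect and artemisinin wells for full effect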
How it was run: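 Quantitative HTS growth inhibition: SYBR Green I binding to parasite DNA after 72 h drug exposure of infected erythrocytes (0.3% parasitemia, 2.5% hematocrit). Signals normalized per plate to inhibitor and vehicle wells.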

[2] = qHTS for Inhibitors of Plasmodium falciparum (GB4) proliferation (AID 504315);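 further: 0% = DMSO vehicle and -100% = 0.29 µM artemisinin control; nearly all actives have a fitted effect of over 50% in size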
How it was run: (§1)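 Erythrocytes infected with P. falciparum line (0.3% parasitemia, 2.5% hematocrit final) incubated with compounds 72 h at 37 °C, 5% CO2; SYBR Green lysis buffer added, fluorescence read next day. Normalized to 0.29 uM artemisinin and DMSO.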

[3] = qHTS for Inhibitors of Plasmodium falciparum (7G8) proliferation (AID 504316);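 further: series mostly up to about 6.7 µM; 0% = DMSO vehicle and -100% = 0.29 µM artemisinin full kill; nearly all actives have a fitted effect of over 65% in size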
How it was run: as §1

[4] = qHTS for Inhibitors of Plasmodium falciparum (CP250) proliferation (AID 504320);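 further: plate controls were DMSO vehicle for no effect and 0.29 µM artemisinin control for full effect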
How it was run: as §1

[5] = molecular target: Atrial natriuretic peptide receptor 1 (Homo sapiens) (UniProt P16066); assay: Natriuretic polypeptide receptor (hNpr1) antagonism - Pilot CMLD screen (AID 1347052; calls by dose curve;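 further: HEK293 cells with hNpr1 stimulated by hNppA peptide at 0.1 nM; cGMP level read as GloSensor luciferase luminescence after agonist stimulation; series mostly up to about 9.2 µM; on the % scale 0 is the no-effect control and ±100 the full control effect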)
Atrial natriuretic peptide receptor 1 (Homo sapiens), sequence (P16066 whole entry, looked up): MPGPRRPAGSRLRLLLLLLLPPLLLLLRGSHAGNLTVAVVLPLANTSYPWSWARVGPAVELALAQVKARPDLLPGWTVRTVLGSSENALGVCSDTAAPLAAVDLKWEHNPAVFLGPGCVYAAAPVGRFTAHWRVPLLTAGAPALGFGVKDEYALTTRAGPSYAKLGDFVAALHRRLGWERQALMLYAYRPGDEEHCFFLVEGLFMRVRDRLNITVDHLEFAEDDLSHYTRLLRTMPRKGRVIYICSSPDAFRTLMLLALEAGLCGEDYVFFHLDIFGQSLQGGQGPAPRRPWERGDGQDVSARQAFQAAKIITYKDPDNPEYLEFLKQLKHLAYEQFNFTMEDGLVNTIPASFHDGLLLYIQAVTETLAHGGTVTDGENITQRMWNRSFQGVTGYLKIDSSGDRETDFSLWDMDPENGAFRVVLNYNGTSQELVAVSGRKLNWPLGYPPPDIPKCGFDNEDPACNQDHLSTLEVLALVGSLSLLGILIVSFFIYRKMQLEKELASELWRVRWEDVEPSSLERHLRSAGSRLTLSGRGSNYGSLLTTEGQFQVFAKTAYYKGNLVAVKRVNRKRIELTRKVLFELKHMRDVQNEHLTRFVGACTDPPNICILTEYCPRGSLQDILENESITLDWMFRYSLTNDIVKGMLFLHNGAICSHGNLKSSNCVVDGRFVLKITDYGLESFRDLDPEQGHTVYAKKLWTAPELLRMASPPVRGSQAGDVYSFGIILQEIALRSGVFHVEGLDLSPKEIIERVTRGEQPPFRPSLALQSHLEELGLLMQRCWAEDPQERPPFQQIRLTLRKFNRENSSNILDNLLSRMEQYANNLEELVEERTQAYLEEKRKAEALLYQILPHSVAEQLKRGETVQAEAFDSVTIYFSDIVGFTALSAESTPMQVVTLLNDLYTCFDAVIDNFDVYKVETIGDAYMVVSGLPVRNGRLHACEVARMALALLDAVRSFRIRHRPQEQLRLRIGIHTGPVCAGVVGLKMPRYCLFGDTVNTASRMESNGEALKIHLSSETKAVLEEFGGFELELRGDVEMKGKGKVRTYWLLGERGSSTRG

[6] = qHTS for Inhibitors of Plasmodium falciparum (HB3) proliferation (AID 504318);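 further: 0% = DMSO vehicle and -100% = artemisinin control; nearly all actives have a fitted effect of over 60% in size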
How it was run: as §1

CCOC(=O)[C@@]1([C@@H](NC(=O)OC)c2ccco2)CCCC1=O
inactive: Potency [1] | Potency [2] | Potency [3] | Potency [4] | Potency [5]

C[C@@H]1C=CCCO[C@]12C(=O)N(Cc1ccccc1C(F)(F)F)c1ccccc12
inactive: Potency [1] | Potency [2] | Potency [3] | Potency [4] | Potency [5]

COC(=O)C1=C(C(=O)OC)[C@@H]2N(Cc3ccccc3)c3ccccc3[C@@]23C[C@@H](C(=O)OC)N(C(=O)c2cc(C)oc2C)C3=N1
inactive: Potency [1] | Potency [2] | Potency [3] | Potency [4] | Potency [5]

CCOC(=O)CCN1C(=O)[C@@H]2[C@H]3[C@H](O)[C@H](O)CC(=NNC(=O)OCc4ccc(OC)cc4)[C@H]3CC[C@H]2C1=O
inactive: Potency [1] | Potency [2] | Potency [3] | Potency [4] | Potency [5]

COc1cccc(CO[C@H]2C=C[C@@H](c3ccccc3)O[C@H]2COC(C)=O)c1
inactive: Potency [1] | Potency [2] | Potency [3] | Potency [4] | Potency [5]

C[C@H]1CCCC(=O)N[C@@H](c2ccccc2)[C@@H](C)CCCC(=O)N[C@@H]1c1ccccc1
inactive: Potency [1] | Potency [2] | Potency [3] | Potency [4] | Potency [5]

CCCNC(=O)CC1OC(C2CCCCC2)Cc2ccccc21 (stereo unspecified)
inactive: Potency [1] | Potency [2] | Potency [3] | Potency [4] | Potency [5]

C=CCOC(=O)N[C@H](c1cccc(C(F)(F)F)c1)C(C(C)=O)C(C)=O
inactive: Potency [1] | Potency [2] | Potency [3] | Potency [4] | Potency [5]

COC(=O)C1=C(C(=O)OC)[C@@H]2N(Cc3ccccc3)c3ccccc3[C@@]23C[C@@H](C(=O)OC)N(C(=O)Nc2ccc(C(F)(F)F)cc2)C3=N1
inactive: Potency [1] | Potency [2] | Potency [3] | Potency [4] | Potency [5]

C[C@H]1Cc2c(COc3ccccc3)nc3c(c2CO1)CN(C(=O)C1CCCCC1)CC3
inactive: activity, negative = inhibition [1] -0.952% [at 1.12 µM] | Potency [2] | Potency [3] | Potency [4] | Potency [5]

CCN1C(=O)NC(c2cccc(C(F)(F)F)c2)C(C(=O)OC)=C1C (stereo unspecified)
inactive: Potency [1] | Potency [2] | Potency [3] | Potency [4] | Potency [5]

COC(=O)CCCC1=CC2=CC(=O)C(C)(OC(=O)c3cccs3)C(=O)C2=CN1Cc1ccco1 (stereo unspecified)
inactive: Potency [1] | Potency [2] | Potency [3] | Potency [4] | Potency [5]

CCCNC(=O)OC[C@H]1O[C@H](CCON=C2C[C@@H](O)[C@@H](O)[C@@H]3[C@H]4C(=O)N(CC)C(=O)[C@@H]4CC[C@H]23)C=C[C@H]1Oc1ccc(OC)cc1
inactive: Potency [1] | Potency [2] | Potency [3] | Potency [4] | Potency [5]

CC(C)CON=C1C[C@@H](O)[C@@H](O)[C@@H]2[C@H]3C(=O)N([C@@H](C)c4ccccc4)C(=O)[C@@H]3CC[C@H]12
inactive: Potency [1] | Potency [2] | Potency [3] | Potency [4] | Potency [5]

CCN1C(=NCCCOC(C)C)N[C@H](c2ccccc2)[C@H](C(=O)OC)[C@H]1C
inactive: Potency [1] | Potency [2] | Potency [6] | Potency [5]

COC(=O)C1=C[C@@H]([C@@H](C)[C@H](OC)c2ccccc2Br)[C@@H]2OCC[C@H]12
inactive: Potency [1] | Potency [2] | Potency [3] | Potency [4] | Potency [5]

CCOC(=O)OC[C@H]1O[C@H](C#Cc2ccc(C)cc2C)C=C[C@H]1OC(=O)OCC
inactive: Potency [1] | Potency [2] | Potency [3] | Potency [4] | Potency [5]

COC(=O)[C@H](COC(C)(C)C)NC(=O)O[C@@H]1C(=O)c2cc(Br)ccc2O[C@H]1c1ccc2c(c1)OCO2
inactive: Potency [1] | Potency [2] | Potency [6] | Potency [5]

COc1ccc(-c2ccc3c(n2)CCCN3CC(O)CN2CCCc3nc(C)c(C)cc32)cc1 (stereo unspecified)
inactive: Potency [1] | Potency [2] | Potency [6] | Potency [5]

COC(=O)C1=C(C)N(Cc2ccccc2)C(=S)NC1CCc1ccccc1 (stereo unspecified)
inactive: Potency [1] | Potency [2] | Potency [3] | Potency [4] | Potency [5]

O=C(NN=C1C[C@@H](O)[C@H](O)[C@H]2[C@@H]3C(=O)N(C[C@@H]4CCCO4)C(=O)[C@@H]3CC[C@H]12)OCc1ccccc1
inactive: Potency [1] | Potency [2] | Potency [3] | Potency [4] | Potency [5]

CCCCC1=CC2=C(c3ccco3)C(=O)C(C)(OC(=O)c3ccc(OC)cc3)C(=O)C2=CN1CCc1ccccn1 (stereo unspecified)
inactive: Potency [1] | Potency [2] | Potency [3] | Potency [4] | Potency [5]

O=C(NN=C1C[C@@H](O)[C@H](O)[C@H]2[C@@H]3C(=O)N(C4CCCCC4)C(=O)[C@@H]3CC[C@@H]12)OCc1ccccc1
inactive: Potency [1] | Potency [2] | Potency [3] | Potency [4] | Potency [5]

CC1(OC(=O)c2cnc3ccccc3n2)C(=O)C=C2C=C(c3ccc(C#N)cc3)OC=C2C1=O (stereo unspecified)
inactive: Potency [1] | Potency [2] | Potency [6] | Potency [5]

COC(=O)[C@H]1C[C@@]2(CC=C(C)C)C(=O)[C@@](CC=C(C)C)(C(=O)C(C(=O)c3ccccc3)=C2OC)C1(C)C
inactive: Potency [1] | Potency [2] | Potency [3] | Potency [4] | Potency [5]

CCOC(=O)CNC(=O)O[C@@H]1C(=O)c2cc(OC)ccc2O[C@H]1c1cccc(OC)c1
inactive: Potency [1] | Potency [2] | Potency [3] | Potency [4] | Potency [5]

COC[C@H]1O[C@@H](c2c(OC)cc(OC)cc2OC)[C@H](OC)[C@@H](OC)[C@H]1OC
inactive: Potency [1] | Potency [2] | Potency [3] | Potency [4] | Potency [5]

CCN1C(=NCCc2cccnc2)N[C@H](CCc2ccccc2)[C@H](C(=O)OC)[C@H]1C
inactive: Potency [1] | Potency [2] | Potency [3] | Potency [4] | Potency [5]
